Lassa entry inh: qHTS for Inhibitors of binding or entry into cells for Lassa Virus | Lassa virus pseudotype entry inhibition, cell reporter | Potency, µM (doses to about 37.9 µM), actives largely listed as inhibitors | 300,000 tested, 1.2% active; calls by dose curve; tested in HEK293 cells; further: nearly all actives have a fitted effect of over 50% in size
Shiga toxin inh: A qHTS for Small Molecule Inhibitors of Shiga Toxin; 290,000 tested, 9.2% active; Vero cells, Shiga toxin protein synthesis inhibition reporter; inhibition, % at 38.7 µM; in the data active means inhibition mostly above about 28%, no sharp cut-off; inactive means mostly below about 43%
MARV entry inh: qHTS for inhibitors of binding or entry into cells for Marburg Virus; AID 540276, 2011; Marburg virus pseudotyped entry inhibition, cell reporter; 300,000 tested, 1.8% active; Potency, µM (titrated, usually from 37.8 µM), actives largely listed as inhibitors; calls by dose curve; tested in HEK293 cells
CHX counter: Cycloheximide Counterscreen for Small Molecule Inhibitors of Shiga Toxin | cell reporter, cycloheximide protein synthesis inhibition counterscreen | max response, % | 300,000 tested, 12% active | AID 2314, 2010; in the data active means max response mostly above about 13%, no sharp cut-off; inactive means mostly below about 14%; further: read at 38.3 µM for the half of the compounds with a filed dose
Pf growth 48h: Primary qHTS for delayed death inhibitors of the malarial parasite plastid, 48 hour incubation. P. falciparum luciferase growth in erythrocytes, 48 h. Potency, µM (doses to about 28.7 µM), most hits filed as inhibitors. 310,000 tested, 5.9% active
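Luminescence readout; reporter = integrated firefly luciferase in P. falciparum. RBC culture at 2% hematocrit, 0.1% parasitemia final, 37 C/5% CO2; decreased signal taken as growth inhibition.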
Pf growth 96h: Primary qHTS for delayed death inhibitors of the malarial parasite plastid, 96 hour incubation | P. falciparum luciferase reporter growth, 96 h | Potency, µM (series often up to 28.7 µM), most hits filed as inhibitors | 320,000 tested, 6.9% active
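Delayed-death screen, second-generation endpoint: infected erythrocytes, 2% hematocrit, 0.05% parasitemia final; 96 hours at 37 C, 5% CO2; luciferase detection reagent; luminescence decrease equals reduced growth.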
A number is an active result; . = inactive; ? = inconclusive; / = not tested or not shown; [ ] = dose if it differs, or a comment. Shown are actives, neighbours in structure and some others; about 19% of the full set was active somewhere. Unless noted, the call rests on the fitted dose curve; in most records, active means well fitted inhibition curve with a large enough effect; inconclusive means small, poorly fitted or top-dose-only effect, or another doubt; inactive means no such curve, though single readings can be large or run the other way.

SMILES | Lassa entry inh | Shiga toxin inh | MARV entry inh | CHX counter | Pf growth 48h | Pf growth 96h
COc1ccc(Cl)cc1N1C(=O)/C(=C\c2sccc2C)N=C1SCC(=O)NC1CC1 | . | . | . | . | / | 9.3µM
CC(=O)Nc1cccc(NC(=O)c2cccc3cccnc23)c1 | . | . | . | 19.3 | ? | .
COc1ccc(-c2cc(=O)c3cc(OC)ccc3o2)cc1 | / | 66 | / | . | . | .
Cc1ccc(-n2nnnc2C(=Cc2ccc(N(C)C)cc2)c2nnnn2-c2ccc(C)cc2)cc1 | ? | . | ? | . | ? | ?
CCc1c(C(=O)N/N=C/c2cn[nH]c2-c2ccc(F)cc2)csc1C | . | . | . | . | . | .
CCOC(=O)C1=C(C)N=C2SC(C)C(=O)N2C1c1ccccc1 (stereo not drawn) | . | . | . | . | ? | .
CS(=O)(=O)N1CCC(C(=O)NCc2ccc(Cl)cc2)CC1 | / | . | / | . | 2.3µM | .
Cc1cccc(/C(N)=N/OC(=O)c2ccc(Cl)cc2Cl)c1 | ? | 72 | ? | 70 | . | .
COc1ccc(NCc2ccc3c(c2)OCO3)cc1Cl | . | 43 | . | 22 | . | /
Cc1ccc2c(c1C)NC(C)CC2C (stereo not drawn) | . | . | . | . | 13.1µM | ?
Cc1cccc(Oc2ccccc2NS(=O)(=O)c2ccc(CCC(=O)O)cc2)c1 | / | / | / | / | . | .
COc1ccc(NC(=O)CSc2nnc(-c3ccc(C)cc3)o2)cc1 | . | / | / | / | / | /
Cc1nncn1-c1ccc(C(=O)Nc2cc(F)ccc2F)cc1 | . | / | / | / | / | /
COc1ccc(C2CC(Cn3cc(C#N)c(=O)n(C)c3=O)ON2C)cc1 (stereo not drawn) | . | . | . | . | . | .
CN(N=O)c1cc(O)ccc1O | 16.4µM | . | ? | . | / | /
Cc1ccc(C(=O)NC(=C(Cl)Cl)S(=O)(=O)c2ccc(Cl)cc2)cc1 | / | 87.2 | / | 47.8 | . | .
CCc1cccc(CC)c1N(COC)C(=O)Cn1c(CC)nc2ccccc21 | . | / | . | / | / | /
O=C(CNc1cccc(C(F)(F)F)c1)N/N=C/C1CCCCC1 | . | . | . | . | . | .
Cc1c(C(=O)N(C)CCn2ccnc2C)oc2c(F)cccc12 | . | . | ? | . | . | ?
CCOc1ccc(Cn2c(C)nc([N+](=O)[O-])c2SCC(O)CCl)cc1[N+](=O)[O-] (stereo not drawn) | . | . | . | . | 10µM | /
COc1ccccc1CN(C)CC(=O)Nc1cccc(S(=O)(=O)N2CCCCC2)c1 | ? | / | ? | / | 12µM | ?
O=c1c2ccccc2[nH]c(=S)n1Cc1ccc2c(c1)OCO2 | / | . | . | . | . | .
COc1ccc(/C=C/c2nc3ccccc3c(=O)o2)cc1 | ? | . | ? | . | . | .
Cn1c(SCC(=O)c2ccc(-c3ccccc3)cc2)nnc1-c1ccco1 | . | 29.2 | . | 28.2 | . | .
C[C@H](NC(=O)C1CCC(CNC(=O)[C@@H]2CCCN2C(=O)OC(C)(C)C)CC1)C(=O)O (stereo partly drawn) | / | . | / | . | . | .
SMILES | Lassa entry inh | Shiga toxin inh | MARV entry inh | CHX counter | Pf growth 48h | Pf growth 96h
COC(=O)c1ccc2c(=O)[nH]c(CSc3nc(C)cs3)nc2c1 | ? | 67 | ? | 28 | . | .
Cc1ccc(C(=O)NCC(=O)OCc2cc(=O)n3ccsc3n2)cc1 | . | / | / | / | / | /
CCn1c(CCNC(=O)c2cccs2)nnc1SCC(=O)c1ccc(OC)cc1 | . | / | . | / | / | /
CCOC(=O)c1c(NC(=O)CN2CCCCC2)sc(CN(C)C)c1-c1ccccc1 | ? | . | ? | . | . | .
Cc1cccc(NC(=S)N2N=CCC2c2ccccc2)c1 (stereo not drawn) | . | 119 | . | 42 | / | ?
CCCCC1CN2C(CCC(C)C2c2ccc(Br)cc2)C(=O)O1 (stereo not drawn) | / | / | . | / | / | /
CN(C)c1ccc(/C=N/NC(=O)c2ccccc2O)o1 | . | 131 | . | 20 | . | ?
O=C(COC(=O)c1n[nH]c2ccccc12)c1cccc(Br)c1 | . | . | . | 18 | . | .
CN(Cc1cnccn1)Cc1nc(Cc2cccc(F)c2)no1 | ? | . | ? | . | . | ?
O=C(c1ccc(CSc2nc3ccncc3[nH]2)cc1)N1CCCCC1 | . | . | . | . | . | 11.7µM
CN(CC(=O)Nc1cccc(S(=O)(=O)N(C)C)c1)Cc1ccccc1 | . | . | . | 23 | . | .
CCC(=O)Nc1ccc2ccccc2c1 | . | . | ? | . | . | .
COc1ccc2c(c1)CC/C(=C/c1cc(OC)c(OC)c(OC)c1)C2=O | . | . | . | . | ? | 14.7µM
Cc1cc(OCCCCNC(C)C)cc(C(C)C)c1 | ? | . | 15µM | . | ? | 6.6µM
Cc1nn(CC(=O)NCCCN2CCCC2=O)c(C)c1[N+](=O)[O-] | ? | / | 11µM | / | / | /
N#Cc1ccc(N/N=C/c2cn(-c3ccccc3)nc2-c2ccccc2)c([N+](=O)[O-])c1 | . | . | ? | . | ? | 0.52µM
COc1ccc(-c2csc(Nc3cccc(C)n3)n2)cc1C | ? | 79 | ? | 56 | . | .
CC(C)Cc1ccc(C(C)C(=O)Nc2ncccn2)cc1 (stereo not drawn) | . | . | . | . | . | .
Clc1ccccc1N/N=C/c1ccc2c(c1)OCO2 | ? | 115.5 | ? | 75.9 | . | .
Cc1ccc(C)c(S(=O)(=O)NCc2ccncc2)c1 | . | . | . | . | ? | ?
CCCCNC(=O)CC1N=C2c3ccccc3N=C(SCC(=O)NCc3ccccc3Cl)N2C1=O (stereo not drawn) | . | / | ? | / | / | /
COc1ccc(N2CCN(c3nc(NCCO)nc(N4CCOCC4)n3)CC2)cc1 | ? | . | . | . | ? | .
N#Cc1ccc(CSc2nc(N)cc(=O)[nH]2)cc1 | / | . | / | . | ? | .
COc1ccc2cc(C(=O)NCc3ccccc3CN3CCCC3)ccc2c1 | / | / | / | / | 9.28µM | ?
CCCOC(=O)c1ccc(NC(=O)c2c(Cl)ccc(Cl)c2OC)cc1 | ? | . | ? | . | . | .
SMILES | Lassa entry inh | Shiga toxin inh | MARV entry inh | CHX counter | Pf growth 48h | Pf growth 96h
COCCNC(=O)CNC(=S)N(Cc1ccccc1)Cc1cccnc1 | . | . | . | . | . | 12µM
O=C(C1CCCCC1)N1CCCC(c2nc(-c3ccc(F)cc3)no2)C1 (stereo not drawn) | . | . | . | . | . | ?
Brc1csc(/C=N/Nc2nc3ccccc3s2)c1 | ? | 92 | ? | 38 | . | .
C=CCNC(=S)NNC(=O)c1ccccc1 | . | . | . | . | . | .
CS(=O)(=O)Nc1ccc(-c2cc(/C=C3\SC(N)=NC3=O)c[nH]c2=O)cc1 | / | . | / | . | ? | ?
C[C@@H]1NC(=O)/C(=C\c2ccccc2Cl)NC1=O | . | . | . | . | . | .
O=C(Nc1ncc(Cc2ccccc2)s1)C1CCCO1 (stereo not drawn) | 15µM | 63 | ? | 34 | . | .
CCOC(=O)c1ccc(NC(=O)CN2C(=O)CSC(C)C2=O)cc1 (stereo not drawn) | . | . | . | 13 | . | .
Nc1nc(CSc2ncn(-c3ccccc3)n2)cs1 | . | 92 | . | 38 | . | .
